Shown are actives, neighbours in structure and some others; about 3% of the full set was active somewhere.
KKLEB cytotox: CF airway cell cytotoxicity counter-screen. KKLEB CF airway cells viability, ATPlite luminescence, overnight; stronger effect = lower value; cells stimulated with P. aeruginosa culture filtrate. activity change (cytotoxicity), % at 5 µM. hit rate 0.36% among 360,000. AID 602141;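 active = corrected activity change at or below -50% at 5 µM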
Peg3 prom inh: reduces Peg3 promoter-driven luciferase expression in HeLa. HeLa PEG-Prom luciferase reporter, luminescence, overnight. inhibition, % at 20 µM. hit rate 1.7% among 360,000. AID 588405;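 active = inhibition of at least 50% at 20 µM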
CF NFkB block: cystic fibrosis NF-kB activation inhibition; KKLEB NF-kB-GFP reporter, PAF-induced, GFP fluorescence overnight; inhibition, % at 5 µM; hit rate 0.86% among 360,000; AID 588850;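 active = at least 50% inhibition at 5 µM, scaled per plate between neutral and stimulator controls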;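 note: PAF is a Pseudomonas aeruginosa culture filtrate used as stimulus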
ABHD5-PLIN5 inh: ABHD5-PLIN5 protein interaction inhibition; Q00G26+Q8WTS1; Split G. princeps luciferase complementation, luminescence, 4 h; inhibition, % at 4 µM; hit rate 0.78% among 360,000; AID 602281;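 active = inhibition above the mean inhibition across every tested compound plus 3 SD, cut at about 22% in these data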
Target sequence (Q00G26 whole entry, looked up): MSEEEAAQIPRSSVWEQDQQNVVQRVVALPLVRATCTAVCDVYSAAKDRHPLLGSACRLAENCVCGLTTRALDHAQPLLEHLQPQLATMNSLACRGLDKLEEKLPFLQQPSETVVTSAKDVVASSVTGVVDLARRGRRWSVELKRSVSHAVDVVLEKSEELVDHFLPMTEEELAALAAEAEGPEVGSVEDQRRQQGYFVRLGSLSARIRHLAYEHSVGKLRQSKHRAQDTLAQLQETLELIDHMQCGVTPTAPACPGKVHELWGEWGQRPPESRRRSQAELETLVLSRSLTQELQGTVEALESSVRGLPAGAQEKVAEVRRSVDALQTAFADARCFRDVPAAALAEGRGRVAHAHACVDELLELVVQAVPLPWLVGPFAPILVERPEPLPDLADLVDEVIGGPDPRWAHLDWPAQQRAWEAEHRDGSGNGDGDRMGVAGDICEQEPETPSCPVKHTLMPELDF
Target sequence (Q8WTS1 whole entry, looked up): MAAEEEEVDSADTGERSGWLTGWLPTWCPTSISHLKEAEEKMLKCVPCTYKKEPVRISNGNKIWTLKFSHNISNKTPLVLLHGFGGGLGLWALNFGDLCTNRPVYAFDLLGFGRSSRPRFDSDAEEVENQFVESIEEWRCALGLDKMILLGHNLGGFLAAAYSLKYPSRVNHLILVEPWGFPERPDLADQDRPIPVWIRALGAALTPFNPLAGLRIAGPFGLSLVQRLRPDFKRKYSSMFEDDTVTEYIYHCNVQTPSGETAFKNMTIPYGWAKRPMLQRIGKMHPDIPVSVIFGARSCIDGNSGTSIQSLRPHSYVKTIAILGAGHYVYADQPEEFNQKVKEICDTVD
TRPM1 prom inh: reduces MITF-dependent TRPM1 promoter luciferase signal. SK-MEL-5 TRPM1 promoter luciferase, 24 h. inhibition, % at 12.5 µM. hit rate 0.83% among 330,000. AID 488899;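 active = mean inhibition across replicates of 60% or more, whatever share of single replicates reaches that level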
HIF-2a inh: HIF-2a inhibition; 786-0 RCC cells HIF-2a reporter, luciferase luminescence, overnight; inhibition, % at 18.8 µM; hit rate 0.72% among 360,000; AID 624352;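 active = inhibition of the luminescence signal of 40% or more relative to plate controls, in a single-dose primary screen at 18.75 µM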
Large screens that a line does not name were inactive; ! = a repeat was not active.

Cc1ccc(S(=O)(=O)N(C(=O)c2ccncc2)c2ccc(OC(=O)c3ccncc3)c3ccccc23)c(C)c1	Peg3 prom inh 50.8, ABHD5-PLIN5 inh 32.5
Cc1ccc(C(=O)c2oc3ccc(Cl)cc3c2NC(=O)CN2CCN(C)CC2)cc1	Peg3 prom inh 107
COc1ccc(C(=O)O)cc1S(=O)(=O)Nc1ccc(Oc2ccccc2)cc1	none
Cc1ccc(NC(=O)c2ccc(NCCc3ccccc3)c([N+](=O)[O-])c2)cc1F	KKLEB cytotox -50.3
COC(C(=O)N1CCC(n2nccc2NC(=O)C2CC2)CC1)c1ccccc1 (stereo unspecified)	none
COc1ccc(-n2nc(C(=O)Nc3ccc4c(c3)OCO4)c3c4ccccc4n(C)c3c2=O)cc1	none
O=C(CCCN1C(=O)/C(=C/c2cccs2)SC1=S)NNC(=O)c1ccccc1O	HIF-2a inh 40.7
Cc1ccccc1OCc1nc2ccccc2c(=O)n1/N=C/c1cn[nH]c1-c1ccc(Br)cc1	Peg3 prom inh 61.4
C=CCNc1nc(Nc2ccc([N+](=O)[O-])cc2)nc(N2CCCC2)n1	Peg3 prom inh 56
CCNC(=O)C1(C)CCN(C(=O)c2ccc(OC(F)F)cc2)C1 (stereo unspecified)	none (no result: TRPM1 prom inh)
CCOC(=O)N1CCN(C2=C(NS(=O)(=O)c3ccc(C)cc3)C(=O)c3ccccc3C2=O)CC1	CF NFkB block 53.6
Cc1ccc(NS(=O)(=O)c2ccc(-n3cccn3)cc2)nc1	none
CCCCCCC[N+](CC)(CC)CCCCc1ccc(Cl)cc1	TRPM1 prom inh 75.6
C1=Nc2ccccc2CN1c1ccccc1	none
Cc1nc(Nc2nc(-c3ccccc3)cc(=O)[nH]2)nc2ccccc12	Peg3 prom inh 64
CCN(CC(=O)Nc1ccc(NC(C)=O)cc1)C(=O)c1ccc(NC2CC2)c([N+](=O)[O-])c1	none
COc1ccc(S(=O)(=O)N(C)CC(=O)NCc2ccco2)cc1OC	none
O=C1c2ccccc2C2=Nc3ccccc3SC(c3cccc(F)c3)C12 (stereo unspecified)	Peg3 prom inh 57.9
CCN(C(=O)COC(=O)c1ccc([N+](=O)[O-])o1)C1CCCCC1	none
C#CCOCCOCCOCCNc1nc(N2CCN(C(=O)[C@H]([C@@H](C)O)n3cc(CCCCN)nn3)CC2)nc(N2CCN(C(=O)[C@H](CCCCN)n3cc(CCCC)nn3)CC2)n1	none
CCc1ccc(-c2nc(CSCC(=O)N3CCN(c4ccccn4)CC3)c(C)o2)cc1	TRPM1 prom inh 64, HIF-2a inh 58
O=c1c2ccccc2ncn1-c1ccc(Cl)c(Cl)c1	none
O=C(Nc1ccc(OCC(F)(F)C(F)F)c(C(F)(F)F)c1)c1ccc(Cl)cc1	TRPM1 prom inh 67.6
CCCCCCCCCCCCCCC[C@@H](O)[C@@H](N)CO	Peg3 prom inh 51.5
CCOC(=O)N(C)c1c(CC)nc2c(OCc3ccccc3OC)cccn12	none (no result: TRPM1 prom inh)
CC[n+]1c(C)sc2c(C)cc(C)cc21	none
CN(Cc1ccccc1F)C(=O)c1ccc(NC(=O)CC2SC(N3CCCCC3)=NC2=O)cc1 (stereo unspecified)	none
Cn1c2ccccc2c(=O)c2cc(C#CC3(O)CCCCC3)ccc21	KKLEB cytotox -72.1
COCCCNc1nc(N)c([N+](=O)[O-])c(N2CCCCCC2)n1	none
O=C(O)C1CCN(S(=O)(=O)c2cccc3nonc23)CC1	none
CCc1ccc(/C=C2\SC(=S)N(CCCC(=O)NCCCN3CCOCC3)C2=O)cc1	Peg3 prom inh 83.6, HIF-2a inh 82.7 (no result: TRPM1 prom inh)
CCOc1ccc(N2C(=O)CC(Sc3nnnn3-c3ccccc3)C2=O)cc1 (stereo unspecified)	Peg3 prom inh 95.9, ABHD5-PLIN5 inh 26.9
COc1cccc2cc(C(=O)NCc3ccco3)c(=O)oc12	none
COc1ccc(C(C[N+](=O)[O-])C2(c3ccc(OC)c(OC)c3)C(=O)c3ccccc3C2=O)cc1 (stereo unspecified)	Peg3 prom inh 102, ABHD5-PLIN5 inh 84, HIF-2a inh 87
N#C/C(=C/c1ccc(-c2ccc([N+](=O)[O-])cc2)o1)C(=O)Nc1nc(-c2cccs2)cs1	Peg3 prom inh 55
O=C1c2ccccc2C(=O)c2[nH]c(=O)[nH]c21	Peg3 prom inh 81.8, CF NFkB block 95.7, TRPM1 prom inh 100.5
N#Cc1nc(Nc2cccc(Cl)c2)c2ncn(C3CCCC3)c2n1	KKLEB cytotox -54, CF NFkB block 51
CN1/C(=C/c2cc[n+](C)c3ccccc23)C=Cc2ccccc21	TRPM1 prom inh 82.6
COc1ccc(OC)c(S(=O)(=O)N2CCC(C(=O)N3CCCCCC3)CC2)c1	none
N#Cc1c(-c2ccc(F)cc2)cc(-c2cccnc2)nc1N	Peg3 prom inh 53.5
COc1ccc(CC(N)c2csc(NC(=O)NCCc3ccccc3)n2)cc1 (stereo unspecified)	Peg3 prom inh 57.9 (no result: TRPM1 prom inh)
COC(=O)c1ccccc1NC(=O)Nc1ccc(C(=O)N2CCCC2)cc1	Peg3 prom inh 58.1
CCCc1ccc(-c2cc(C(=O)N3CCN(c4ccccn4)CC3)c3ccccc3n2)cc1	KKLEB cytotox -76
COc1ccc(Cn2cc(CN3CCc4onc(-c5ccc(Br)cc5)c4C3=O)nn2)cc1	none (no result: KKLEB cytotox, Peg3 prom inh, CF NFkB block, TRPM1 prom inh)
NC(Cc1ccc(Cl)cc1)c1csc(Nc2cc(Oc3ccccc3)ncn2)n1 (stereo unspecified)	Peg3 prom inh 108 (no result: TRPM1 prom inh)
Cc1ccc2oc(NC3=NC4(CCCC4)C4=C(CCCC4=O)N3)nc2c1	none (no result: TRPM1 prom inh)
Cc1cc(N2CCN(C)CC2)nc2ccc(NC(=S)N3CCN(c4ccc(F)cc4)CC3)cc12	Peg3 prom inh 66
N#C/C(=C\c1ccc(N2CCOCC2)o1)C(=O)Nc1ccc(O)cc1	none
CCOc1ccccc1NC(=O)NCc1ccc2c(c1)OCO2	Peg3 prom inh 67.7
COc1ccc(-c2cc(NC=O)c3ncc(-c4ccc(OC)c(OC)c4)n3c2)cc1	none (no result: TRPM1 prom inh)
CC(C)c1ccc(-n2c(-c3ccccc3)c[n+]3c2CCc2ccccc2-3)cc1	KKLEB cytotox -54, Peg3 prom inh 68, CF NFkB block 51, TRPM1 prom inh 88
CCN(CC(=O)Nc1ccc2c(c1)OCCO2)C(=O)/C=C/c1ccc([N+](=O)[O-])cc1	none
COc1ccc(-c2cn(-c3ccc(OC)cc3)c3[n+]2-c2ccccc2CC3)cc1	TRPM1 prom inh 69
CCOc1ccc(-c2[nH]ncc2Oc2ccccc2OCC)c(O)c1	Peg3 prom inh 55
Cc1ccc(NC(=O)C2CCCN2C(=O)NC2CCCCC2)cc1F (stereo unspecified)	none
COc1cc(Cl)c(C)cc1NC(=O)c1ccccc1NC(=O)CN1CCN(C(C)=O)CC1	none (no result: TRPM1 prom inh)
CCC(=O)Nc1cccc(-c2ccc(N3CCC(C)CC3)nn2)c1	KKLEB cytotox -54.7
CCOC(=O)c1oc2ccc(OC)cc2c1NC(=O)CN1CCN(C)CC1	none

Screening data deposited in PubChem by several laboratories.
